Data on five molecules can be found in PubChem BioAssay.

Active and inactive are the calls of the source.

The nature of test [1]: small molecules captured by biotinylated probe aFSTL3 – biochemical, small-molecule microarray, fluorescence 635/667, stem cell growth factor project, primary screen (AID 1064).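 Note: measures binding of the biotinylated anti-FSTL3 antibody to printed compounds.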 The following applies: higher = more signal.
Test [2] can be described thus: binders from COS7 lysate, DM2A8 probe, primary screen, torsin A project, cell lysate, small-molecule microarray, fluorescence 635/667 (AID 1065). As to conditions: higher = more signal, COS7 lysate expressing mutant human TOR1A.
The nature of test [3]: small molecules captured by biotinylated probe aFGF2 – biochemical, small-molecule microarray, fluorescence 635/667, stem cell growth factor project, primary screen (AID 1067).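 Note: measures binding of biotinylated aFGF2 protein to printed compounds on slides; z-score merges feature fluorescence and signal-to-noise across triplicate slides.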 The following applies: higher = more signal.
The nature of test [4]: small molecules captured by biotinylated probe aFGF10 – biochemical, small-molecule microarray, fluorescence 635/667, stem cell growth factor project, primary screen (AID 1071).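 Note: score merges 667 nm spot intensity and signal to noise from triplicate slides.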 The following applies: higher = more signal.
In test [5] the target is Neurogenic locus notch homolog protein 2 (Homo sapiens) (UniProt Q04721). Nature of the test: small molecules binding Notch2 protein – biochemical, small-molecule microarray, 635 nm fluorescence, stem cell growth factors, primary screen (AID 1073). The following applies: higher = more signal.
For test [6], the target named is Pro-neuregulin-1, membrane-bound isoform (Homo sapiens) (UniProt Q02297). Nature of the test: small molecules binding neuregulin-1 protein – biochemical, small-molecule microarray, fluorescence 635/667, psychiatric disease protein project, primary screen (AID 1075).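 Note: score combines 667 nm spot fluorescence with signal to noise.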 The following applies: NRG1 binding, 635 nm fluorescence, higher = more signal.
Test [7] concerns Neuregulin-1 EGF-like domain. The test can be described thus: small molecules binding NRG1 EGF domain – biochemical, small-molecule microarray, 635 nm fluorescence, primary screen (AID 1081).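 Note: binding of the protein to compounds printed on small-molecule microarray slides.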 As to conditions: higher = more signal.
Test [8] in a line: FRG1 expression reporter modulators in myotubes – cell-based, C2C12 myotubes, firefly/Renilla luciferase, luminescence, FRG1 inhibition for FSHD, primary screen (AID 1084). As to conditions: FRG1 promoter luciferase, higher = more signal, called active from +8 up or from −8 down.
Test [9] in a line: small molecules captured by biotinylated probe aFST – biochemical, small-molecule microarray, fluorescence 635/667, stem cell growth factor project, primary screen (AID 1086).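 Note: score merges 667 nm fluorescence with signal-to-noise of each printed compound spot.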 The following applies: higher = more signal.
The nature of test [10]: binders of probe aHhip on microarray, primary screen, stem cell growth factor project, biochemical, small-molecule microarray, fluorescence 635/667 (AID 1087).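 Note: score merges spot fluorescence at 667nm with spot signal to noise ratio.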 As to conditions: higher = more signal.
The subject of test [11] is PRMT1 (protein arginine N-methyltransferase 1). Nature of the test: small molecules binding arginine methyltransferase PRMT1 – biochemical, small-molecule microarray, 635 nm fluorescence, primary screen (AID 1088).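 Note: binding of Prmt1 protein to compounds spotted on small-molecule microarray slides.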 The following applies: higher = more signal.
Test [12] in a line: growth effects on S. cerevisiae YJM789 – YJM789 clinical isolate, OD600, 24 h, basal, primary screen (AID 1089).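 Note: growth of clinical yeast isolate S. cerevisiae YJM 789 seeded 1000 cells per well; test concentration not given here.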 The following applies: higher = more signal, called active from +8 up or from −8 down.
Test [13] can be described thus: S. pombe growth modifiers, basal conditions – strain 972, OD600, 24 h, no modulator, primary screen (AID 1090).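 Note: basal condition with compound alone and no growth modifier present; test concentration not given here.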 As to conditions: S. pombe 972 growth, higher = more signal, called active from +8 up or from −8 down.
Test [14] is described as follows: budding yeast growth modifiers under rapamycin – strain BY4716, OD600, 96 h, primary screen (AID 1091). Note: test concentration not given here. As to conditions: S. cerevisiae BY4716 + rapamycin, higher = more signal, called active from +8 up or from −8 down.
In test [15] the target is Torsin-1A-interacting protein 2 (Homo sapiens) (UniProt Q8NFQ8). Nature of the test: small molecules binding lysate-expressed LULL1 – cell lysate, human LULL1 lysate, 635/667 nm fluorescence, primary screen (AID 1092).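 Note: probe is lysate of COS7 cells overexpressing human LULL1; score merges per-feature 667 nm fluorescence with signal-to-noise.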 The following applies: small-molecule microarray, hLULL1 lysate binding, 635 nm fluorescence; higher = more signal.
Test [16] can be described thus: optical density change of DRC41 E. coli – strain DRC41, OD650, 24 h, E. coli filamentation project, primary screen (AID 1093).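 Note: MC1000 strain lacking acrAB efflux and sulA so SOS filamentation is blocked; test concentration not given here.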 The following applies: E. coli DRC41 growth, higher = more signal, called active from +8 up or from −8 down.
Test [17] in a line: probe aLefty2 binding to arrayed compounds – biochemical, biotinylated probe, 635/667 nm fluorescence, primary screen (AID 1094).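 Note: score merges spot fluorescence near 667 nm with spot signal-to-noise ratio.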 The following applies: small-molecule microarray, higher = more signal.
For test [18], the system named is Noggin (protein binding on small-molecule microarray). Nature of the test: small molecules binding Noggin protein – biochemical, 635/667 nm fluorescence, primary screen (AID 1095).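 Note: score merges 667 nm feature fluorescence with signal to noise over triplicate slides.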 The following applies: 635 nm fluorescence, higher = more signal.
The target in test [19] is Neurogenic locus notch homolog protein 3 (Homo sapiens) (UniProt Q9UM47). Nature of the test: small molecules binding NOTCH3 protein – biochemical, 635/667 nm fluorescence, primary screen (AID 1096). The following applies: small-molecule microarray, 635 nm fluorescence, higher = more signal.
Test [20] in a line: probe aEGFR binding to arrayed compounds – biochemical, biotinylated probe, 635/667 nm fluorescence, primary screen (AID 1097).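 Note: probe is a biotinylated anti-EGFR antibody binding compounds printed on slides; score combines fluorescence near 667 nm and signal to noise of each spot.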 The following applies: small-molecule microarray, higher = more signal.

Chain of Torsin-1A-interacting protein 2 (Homo sapiens) (Q8NFQ8 whole entry, looked up): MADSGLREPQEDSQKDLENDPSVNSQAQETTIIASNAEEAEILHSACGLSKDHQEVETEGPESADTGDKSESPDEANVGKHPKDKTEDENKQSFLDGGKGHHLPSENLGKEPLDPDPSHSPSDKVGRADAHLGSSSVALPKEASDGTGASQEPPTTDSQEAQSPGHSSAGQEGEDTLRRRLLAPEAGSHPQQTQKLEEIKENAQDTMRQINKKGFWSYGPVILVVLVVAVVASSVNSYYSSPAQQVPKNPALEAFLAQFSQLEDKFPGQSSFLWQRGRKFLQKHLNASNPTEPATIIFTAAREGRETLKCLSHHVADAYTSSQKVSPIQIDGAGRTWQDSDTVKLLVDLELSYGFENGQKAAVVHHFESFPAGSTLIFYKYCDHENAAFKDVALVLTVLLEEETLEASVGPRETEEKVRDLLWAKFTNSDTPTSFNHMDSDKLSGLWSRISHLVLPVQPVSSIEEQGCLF
Chain of Neurogenic locus notch homolog protein 2 (Homo sapiens) (Q04721 whole entry, looked up, canonical isoform): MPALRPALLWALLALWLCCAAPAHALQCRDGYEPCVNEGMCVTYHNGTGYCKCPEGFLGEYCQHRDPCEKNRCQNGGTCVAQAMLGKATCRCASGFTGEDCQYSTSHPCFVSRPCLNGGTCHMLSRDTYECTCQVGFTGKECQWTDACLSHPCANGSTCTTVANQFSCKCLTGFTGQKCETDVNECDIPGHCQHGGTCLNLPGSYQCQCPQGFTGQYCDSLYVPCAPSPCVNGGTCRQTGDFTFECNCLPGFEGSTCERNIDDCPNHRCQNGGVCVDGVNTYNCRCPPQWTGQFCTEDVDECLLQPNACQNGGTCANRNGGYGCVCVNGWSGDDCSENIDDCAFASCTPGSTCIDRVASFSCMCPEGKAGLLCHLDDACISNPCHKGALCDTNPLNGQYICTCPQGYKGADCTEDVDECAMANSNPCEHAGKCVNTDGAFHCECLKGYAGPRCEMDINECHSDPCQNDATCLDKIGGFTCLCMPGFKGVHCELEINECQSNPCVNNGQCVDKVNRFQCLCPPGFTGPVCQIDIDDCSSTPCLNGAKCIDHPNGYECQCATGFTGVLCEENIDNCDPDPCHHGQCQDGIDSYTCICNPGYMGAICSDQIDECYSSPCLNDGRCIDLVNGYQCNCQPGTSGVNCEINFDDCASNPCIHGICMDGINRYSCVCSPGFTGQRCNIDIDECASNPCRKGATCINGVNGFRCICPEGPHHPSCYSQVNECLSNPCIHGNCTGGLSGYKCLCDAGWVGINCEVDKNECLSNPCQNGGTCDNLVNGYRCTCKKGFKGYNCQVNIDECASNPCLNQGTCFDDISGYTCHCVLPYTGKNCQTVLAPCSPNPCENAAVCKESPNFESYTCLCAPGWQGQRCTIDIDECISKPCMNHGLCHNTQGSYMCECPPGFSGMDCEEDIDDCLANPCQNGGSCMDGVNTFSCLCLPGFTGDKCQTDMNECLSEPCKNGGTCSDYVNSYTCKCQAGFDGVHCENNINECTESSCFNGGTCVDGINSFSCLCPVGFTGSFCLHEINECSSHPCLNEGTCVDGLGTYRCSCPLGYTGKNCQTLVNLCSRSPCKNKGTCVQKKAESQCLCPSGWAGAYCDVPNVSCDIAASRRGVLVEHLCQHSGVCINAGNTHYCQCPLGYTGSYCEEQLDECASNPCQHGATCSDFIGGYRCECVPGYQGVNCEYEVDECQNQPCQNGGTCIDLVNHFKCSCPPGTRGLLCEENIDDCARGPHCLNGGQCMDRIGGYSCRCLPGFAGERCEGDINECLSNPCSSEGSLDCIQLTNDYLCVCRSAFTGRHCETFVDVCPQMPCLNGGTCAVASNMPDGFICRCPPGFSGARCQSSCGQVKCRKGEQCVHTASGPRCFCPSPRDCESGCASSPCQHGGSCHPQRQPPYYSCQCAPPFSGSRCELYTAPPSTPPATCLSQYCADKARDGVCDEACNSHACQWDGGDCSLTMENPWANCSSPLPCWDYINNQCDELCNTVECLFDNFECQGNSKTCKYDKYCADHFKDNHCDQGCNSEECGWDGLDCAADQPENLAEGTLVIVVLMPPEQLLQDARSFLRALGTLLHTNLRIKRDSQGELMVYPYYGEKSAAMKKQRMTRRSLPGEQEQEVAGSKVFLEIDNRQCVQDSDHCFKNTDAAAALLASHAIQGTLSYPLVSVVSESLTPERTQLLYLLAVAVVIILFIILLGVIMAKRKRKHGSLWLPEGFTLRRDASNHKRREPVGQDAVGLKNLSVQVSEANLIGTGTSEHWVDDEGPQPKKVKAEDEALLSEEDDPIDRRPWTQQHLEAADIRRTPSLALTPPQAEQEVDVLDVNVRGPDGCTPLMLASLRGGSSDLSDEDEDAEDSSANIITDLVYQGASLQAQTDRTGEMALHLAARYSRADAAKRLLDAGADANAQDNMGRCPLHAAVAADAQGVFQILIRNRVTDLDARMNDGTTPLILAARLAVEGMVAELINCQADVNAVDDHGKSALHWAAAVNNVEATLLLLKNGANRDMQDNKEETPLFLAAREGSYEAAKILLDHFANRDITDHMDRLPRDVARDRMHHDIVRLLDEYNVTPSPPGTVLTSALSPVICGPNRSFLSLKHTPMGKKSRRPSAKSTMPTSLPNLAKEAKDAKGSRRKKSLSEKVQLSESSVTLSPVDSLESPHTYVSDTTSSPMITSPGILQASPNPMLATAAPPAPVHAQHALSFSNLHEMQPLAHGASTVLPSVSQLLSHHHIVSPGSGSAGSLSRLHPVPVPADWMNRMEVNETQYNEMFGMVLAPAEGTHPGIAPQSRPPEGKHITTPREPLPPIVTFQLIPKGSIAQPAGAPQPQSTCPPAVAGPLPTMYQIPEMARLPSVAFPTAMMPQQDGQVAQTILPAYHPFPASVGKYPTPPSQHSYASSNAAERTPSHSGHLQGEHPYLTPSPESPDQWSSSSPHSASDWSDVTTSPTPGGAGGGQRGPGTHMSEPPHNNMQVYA
Chain of Pro-neuregulin-1, membrane-bound isoform (Homo sapiens) (Q02297 whole entry, looked up, the tested form may be a part, canonical isoform): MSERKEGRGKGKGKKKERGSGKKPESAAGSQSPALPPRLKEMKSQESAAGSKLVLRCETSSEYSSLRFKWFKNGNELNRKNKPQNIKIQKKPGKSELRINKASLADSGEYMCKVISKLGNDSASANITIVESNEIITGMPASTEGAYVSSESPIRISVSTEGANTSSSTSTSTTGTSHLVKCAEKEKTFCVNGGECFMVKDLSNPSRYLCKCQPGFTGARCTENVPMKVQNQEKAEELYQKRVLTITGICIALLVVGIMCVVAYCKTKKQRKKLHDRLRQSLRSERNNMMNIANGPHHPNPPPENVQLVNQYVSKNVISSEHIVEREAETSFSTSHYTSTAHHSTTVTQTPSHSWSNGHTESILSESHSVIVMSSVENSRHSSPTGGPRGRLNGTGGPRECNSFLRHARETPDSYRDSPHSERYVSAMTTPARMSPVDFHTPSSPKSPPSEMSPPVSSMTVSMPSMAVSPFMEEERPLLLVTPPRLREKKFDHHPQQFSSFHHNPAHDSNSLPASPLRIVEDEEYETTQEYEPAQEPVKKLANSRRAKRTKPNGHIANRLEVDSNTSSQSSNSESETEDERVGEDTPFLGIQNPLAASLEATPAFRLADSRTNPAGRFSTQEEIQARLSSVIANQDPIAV

As to `CO[C@@H]1COC(=O)[C@H](COCc2ccccc2)NC(=O)CC=C[C@@H](C)[C@H](OC)COC(=O)[C@@H](C)NC(=O)CC=C[C@H]1C`, the composite z-score in test [1] is -0.459; in [2], 1.36; in [3], -0.191; in test [4], -0.632; in test [5] it was -0.45; in [6], -0.637. The composite z-score in test [7] was -0.826; in test [9], -0.0711; in [10], 0.0139; in [11] it was 1.39; in test [15], -1.07; in test [17], -0.147. Besides, the composite z-score is 1.16 in [18], -0.0488 in test [19] and -0.166 in test [20]. The z-score was 0.696 (inactive) in test [8]; 0.203 (inactive) in test [12]; -0.536 (inactive) in test [13]; 0.55 (inactive) in [14]; 1.52 (inactive) in test [16].

As to `COC(=O)[C@H](C)NC(=O)CCC1CC(OC(=O)NCCc2ccc(F)cc2)CC2(CCCC(COC(=O)NCC3CCCCC3)O2)O1` (stereo not given in full), the composite z-score was -0.429 in [1]; 0.437 in [2]; -0.116 in [3]; 0.605 in test [4]; 1.32 in test [5]; 0.618 in test [6]. Also, the composite z-score is 1.06 in [7]; 0.486 in test [9]; -0.143 in [10]; 1.49 in test [11]; 2.16 in [15]; -0.139 in test [17]. Moreover, the composite z-score in [18] amounted to 0.883; in test [19], 1.06; in test [20] it was 0.0207. Moreover, the z-score was 0.617 (inactive) in test [8]; -0.797 (inactive) in test [12]; -0.781 (inactive) in test [13]; 0.689 (inactive) in [14]; -0.718 (inactive) in test [16].

Turning to `CC(=O)OC[C@H]1O[C@H](CC=NO[C@H](C)c2cn([C@@H]3COC[C@H]3O)nn2)C=C[C@@H]1OC(C)=O`, the composite z-score in test [1] was -0.239; in [2], 0.0556; in [3], -0.131; in test [4] it was 0.294; in test [5], 0.277; in test [6] it was -0.0528. Moreover, the composite z-score in test [7] was 0.422; in [9], -0.149; in test [10], -0.0673; in [11] it was 0.611; in test [15], -0.3; in test [17], -0.23. Moreover, the figures for the composite z-score in [18], in test [19] and in test [20] were 0.411, 0.212 and -0.0845, respectively. Also, the z-score in test [8] is -0.956 (inactive); in [12], -2 (inactive); in [13], -0.535 (inactive); in [14], -0.277 (inactive); in test [16] it was -0.763 (inactive).

For the molecule `CCN1C(=O)[C@H]2[C@H]3[C@H](O)[C@H](O)CC(=NNC(=O)OCc4ccccc4)[C@@H]3CC[C@H]2C1=O`, the composite z-score is 0.18 in test [1]; -0.287 in test [2]; -0.153 in [3]; 0.0519 in test [4]; -0.311 in test [5]; -0.003 in test [6]. Further, the composite z-score in test [7] was -0.514; in test [9] it was 0.302; in test [10], -0.249; in test [11], -0.738; in [15], 0.614; in test [17] it was -0.044. Besides, the composite z-score in [18] is -0.0412; in [19] it was -0.0028; in test [20], -0.118. Moreover, the z-score in test [8] is 0.639 (inactive); in test [12] it was -0.0309 (inactive); in [13] it was -0.277 (inactive); in test [14], -0.133 (inactive); in test [16] it was 0.801 (inactive).

As for `COC(=O)CC=C[C@@H](C)[C@@H](C=NOC(C)CN1CCCc2nc(C)c(C)cc21)NS(=O)(=O)c1ccc(C)cc1` (stereo not given in full), the composite z-score in test [1] was -0.0882; in test [2] it was 0.296; in [3], -0.0202; in [4] it was 0.469; in [5] it was 0.699; in test [6], 0.257. Also, the composite z-score in test [7] was 0.665; in test [9] it was 0.316; in [10], 0.809; in test [11] it was 1.3; in [15], 1.05; in test [17] it was 0.156. The composite z-score is 0.629 in test [18], 0.812 in test [19] and -0.0158 in [20]. For the same molecule, the z-score in test [8] is 0.562 (inactive); in [12], 0.207 (inactive); in [13], 0.12 (inactive); in [14] it was -0.0152 (inactive); in test [16], 0.644 (inactive).
